Laboratory results published in PubChem BioAssay AID588448 (NMMLSC, 2011).
The source made the active and inactive calls.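 The calls were made as follows: active = half-maximal concentration under 30 µM, fit with over 36% top-dose inhibition and error below a fifth of it; inactive = the rest.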

target: Integrin alpha-4 (Homo sapiens) (UniProt P13612); assay: allosteric VLA-4 ligands by LIBS antibody binding, SAR follow-up, U937 cells, powder samples, set 2 (AID 588448); conditions: HUTS-21 LIBS mAb binding, flow cytometry; series mostly up to 66.7 µM; inhibition: at the top concentration
Sequence (P13612 whole entry, looked up): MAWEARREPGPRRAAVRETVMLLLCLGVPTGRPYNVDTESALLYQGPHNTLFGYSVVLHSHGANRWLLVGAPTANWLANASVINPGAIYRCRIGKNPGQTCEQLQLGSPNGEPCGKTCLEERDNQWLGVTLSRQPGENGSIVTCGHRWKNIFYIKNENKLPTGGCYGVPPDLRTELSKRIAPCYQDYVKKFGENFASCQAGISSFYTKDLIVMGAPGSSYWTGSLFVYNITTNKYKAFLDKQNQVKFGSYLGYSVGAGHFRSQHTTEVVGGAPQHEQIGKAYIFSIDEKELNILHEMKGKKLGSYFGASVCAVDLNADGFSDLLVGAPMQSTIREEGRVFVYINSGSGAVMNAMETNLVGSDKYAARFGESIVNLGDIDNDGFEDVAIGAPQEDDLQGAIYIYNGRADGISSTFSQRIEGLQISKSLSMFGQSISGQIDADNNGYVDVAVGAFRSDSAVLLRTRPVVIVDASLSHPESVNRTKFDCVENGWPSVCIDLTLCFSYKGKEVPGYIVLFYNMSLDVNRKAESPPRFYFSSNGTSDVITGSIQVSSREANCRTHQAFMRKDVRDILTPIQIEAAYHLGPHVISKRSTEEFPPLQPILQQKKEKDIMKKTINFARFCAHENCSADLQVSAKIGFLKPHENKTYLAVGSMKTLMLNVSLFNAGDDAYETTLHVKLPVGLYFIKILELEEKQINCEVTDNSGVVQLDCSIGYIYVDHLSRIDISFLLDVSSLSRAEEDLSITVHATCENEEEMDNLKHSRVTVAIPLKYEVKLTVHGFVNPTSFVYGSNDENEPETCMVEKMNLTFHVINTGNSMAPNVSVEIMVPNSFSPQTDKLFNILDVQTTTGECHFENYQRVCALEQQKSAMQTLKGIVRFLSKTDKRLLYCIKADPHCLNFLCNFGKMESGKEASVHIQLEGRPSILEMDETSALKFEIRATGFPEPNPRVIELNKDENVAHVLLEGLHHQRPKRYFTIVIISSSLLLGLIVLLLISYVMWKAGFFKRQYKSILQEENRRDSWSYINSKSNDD

inhibition, inactive:
Cc1ccc(C)n1-c1ccc(C(=O)N(C)Cc2ccco2)cc1 2.7, CCN1CC(c2nc3ccccc3n2Cc2ccccc2)CC1=O (centres undefined) 24.2, CCn1c(C2CC(=O)N(c3ccccc3OC)C2)nc2ccccc21 (centres undefined) 39.6, CSc1ccccc1OCc1cc(C(=O)N2CCCC2)no1 7.51, COc1ccc(C2CCCN2C(=O)c2sccc2C)cc1OC (centres undefined) 6.87, O=C(c1ccc(OCCN2CCCCC2)cc1)c1c(-c2ccc(O)cc2)sc2cc(O)ccc12 -87.7, COCCn1c(C2CC(=O)N(c3ccccc3C)C2)nc2ccccc21 (centres undefined) 10.7, CCN1CC(c2nc3ccccc3n2CCOc2ccccc2)CC1=O (centres undefined) 14.6, COCCn1c(C2CC(=O)N(c3cccc(C)c3)C2)nc2ccccc21 (centres undefined) -13.7, COc1ccccc1Cn1c(C2CC(=O)N(C)C2)nc2ccccc21 (centres undefined) 4.63, Cn1cc(C(=O)N2CCCC2c2nc3ccccc3s2)cn1 (centres undefined) 7.19, Cc1cc(C(=O)N2CCCC2c2ccc3c(c2)OCCO3)sc1C (centres undefined) 5.59, COc1ccc(-c2nn(Cc3ccccc3)cc2C(=O)N2CCC2)cc1 -0.18, Cc1nc2ccccc2n1CCc1noc(COc2ccccc2)n1 3.66, O=C1C2CC=CCC2C(=O)N1Cc1csc(Cc2ccccc2)n1 (centres undefined) 15.8, COCC(=O)N1CCC2(CCCN(CCc3ccccc3)C2=O)C1 (centres undefined) 38, CN1CC(c2nc3ccccc3n2CCOc2ccccc2)CC1=O (centres undefined) -8.52, CCOc1ccccc1N1CC(c2nc3ccccc3n2C)CC1=O (centres undefined) 26.1, CN(Cc1ccco1)C(=O)c1ccc(-n2cnc3ccccc32)cc1 13, Cc1cc(C(=O)N2CCCC2c2nc3ccccc3s2)on1 (centres undefined) 22.9, COc1ccccc1N1CCN(CC(=O)c2ccc(F)cc2)CC1 -8.2, COc1cc(OCc2ccccc2)ccc1CN1CCN(C)CC1 -6.27, CCOCCn1c(C2CC(=O)N(c3ccccc3)C2)nc2ccccc21 (centres undefined) 12.3, COCCn1c(C2CC(=O)N(Cc3ccco3)C2)nc2ccccc21 (centres undefined) 7.51, Cc1oc(-c2cccs2)nc1CN1C(=O)C2CC=CCC2C1=O (centres undefined) 4.95, Cc1ccc(-c2nc(CN3C(=O)C4CC=CCC4C3=O)cs2)cc1 (centres undefined) 5.59, CC(=O)N(C)Cc1nc2ccccc2n1CCOc1ccc(C)cc1 22.3, CCn1c(C2CC(=O)N(CCc3ccccc3)C2)nc2ccccc21 (centres undefined) 23.5, Cc1nc(C)c(C(=O)N2CCCC2c2nc3ccccc3s2)s1 (centres undefined) 5.91
